# This is one part of a sample in which hits are shown more often than they occur.
# TTR transcr act: TTR transcription activators in neuroblastoma reporter cells, primary screen, cell-based, luminescence, SH-SY5Y, TTR promoter Gaussia luciferase; activation, % at 16.7 µM; 92,000 tested, 1.3% active; AID 1117267, 2014; 100% = recombinant luciferase protein wells;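 active means activation above the mean of all tested compounds plus 3 SD, cut at about 9.5% in these data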;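 further: cells exposed to compounds for one day before reading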
# HuH7 TTR inh: TTR promoter reporter inhibitors in hepatoma cells, counter-screen for TTR transcription activator project, cell-based, luminescence, HuH7 hepatoma. shares compounds with TTR transcr act. HuH7 TTR promoter-Gaussia luciferase reporter. inhibition, % at 16.7 µM. 1,100 tested, 4% active. AID 1117279, 2014;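 active means average inhibition above the solvent-only control wells' mean plus 3 SD, cut at about 15% in these data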;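 further: inhibitors lower well luminescence so higher value means more inhibition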
# TTR up confirm: TTR transcription activators, retest, confirmation, cell-based, luminescence, SH-SY5Y, triplicate. 1,100 tested, under 10 active. SHSY5Y TTR promoter Gaussia luciferase; 100% = purified Lucia enzyme wells, no cells. shares compounds with TTR transcr act. activation, % at 16.7 µM. AID 1117280, 2014;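 active means mean activation above a set limit taken from the earlier primary screen, cut at about 11% in these data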
# A number is an active result; . = inactive.
SMILES,TTR transcr act,others
CC(C)(C)n1nnnc1C(c1ccccc1)N1CCN(c2c(Cl)cncc2Cl)CC1 (stereo not drawn),.,
CCN1CCN(S(=O)(=O)c2cccc3nsnc23)CC1,.,
Cc1ccc(NC(=O)CCc2c(C)nn(-c3ccc(N4CCOCC4)nn3)c2C)cc1,.,
O=C(Nc1ccc(F)cc1)Nc1nc2ncccn2c1-c1ccc(F)cc1,.,
O=C/C(=C\Nc1ccc(Br)cc1)c1nc2ccccc2o1,.,
COc1ccc(CNCc2cc(Cl)ccc2O)cc1,10,HuH7 TTR inh=.;TTR up confirm=.
O=C(OCC#CCSc1nnc(-c2cccc3ccccc23)o1)C1CC1,.,
O=C(Nc1ccc(-c2cnco2)cc1)c1ccc(Cl)cc1,.,
CN(CC1COc2ccccc2O1)C(=O)CSc1nncs1 (stereo not drawn),.,
COc1ccc(NC(=O)c2cc(C)cc(C)c2)cc1[N+](=O)[O-],19,HuH7 TTR inh=.;TTR up confirm=.
CCOC(=O)[C@@]12CCC3=C1N(CCC3)C(=O)[C@H](CC(=O)NCCCN1CCCC1=O)C2,.,
O=S(=O)(c1cc(Cl)ccc1Cl)N1CCC2(CC1)OCCO2,11.8,HuH7 TTR inh=.;TTR up confirm=.
C#CCNC(=O)C[C@H]1C[C@@]2(C(=O)OC)C(=C[C@H](C(C)C)O[C@@H]2C2CC2)N(CCCCCCCC)C1=O,.,
Cc1ccccc1CN1CCCCC(NC(=O)Cc2cccs2)C1=O (stereo not drawn),.,
COC(=O)[C@]12C[C@H](CC(=O)N3CCCC3)C(=O)N(CCc3ccc(OC)c(OC)c3)C1=C[C@H](COCc1ccccc1)O[C@@H]2C,.,
Cc1ccc(-n2nc3ccc(NC(=O)c4ccc5c(c4)OCO5)cc3n2)cc1,.,
CCN(C(=O)[C@@H](C1CC1)[C@@H](O)c1ccc(C(C)=O)cc1)c1ccccc1,.,
Cc1ccc([C@@H]2CC=C(C(=O)O)[C@H](c3ccccc3)N2S(=O)(=O)c2ccc(C)cc2)cc1,.,
Cc1cnc(NC(=O)C2(C)CCN2C(=O)C(C)C)s1 (stereo not drawn),.,
COc1ccc([C@@H]2CC=C(C(=O)O)[C@H](c3ccccc3F)N2S(=O)(=O)c2ccccc2C)cc1,14,HuH7 TTR inh=16;TTR up confirm=.
CCC(CO)Oc1cc(NCc2cc(C)cc(C)c2)c2ncn(C(C)C)c2c1 (stereo not drawn),10.9,HuH7 TTR inh=.;TTR up confirm=.
COc1cccc(CC2(CO)CCCN(Cc3cn[nH]c3-c3ccccc3)C2)c1 (stereo not drawn),10,HuH7 TTR inh=.;TTR up confirm=.
Cc1ccc2nc(SCC(=O)N3CCCC3)[nH]c2c1,.,
O=C([C@H]1O[C@@H](n2ccc(=O)[nH]c2=O)[C@H](O)[C@@H]1O)N1CCN(c2ccc(Cl)cn2)CC1,.,
COc1c(C(C)(C)C)cc(S(=O)(=O)N2c3ccccc3C[C@H]2C)cc1C(C)(C)C,.,
SMILES,TTR transcr act,others
COc1ccc(N(CC(=O)N/N=C/c2ccc(OC3CSC3)cc2)S(=O)(=O)c2ccccc2)cc1,.,
COc1ccc([N+](=O)[O-])c(OC)c1C(=O)NC(=O)Nc1c(F)cc(F)cc1F,126.5,HuH7 TTR inh=.;TTR up confirm=.
CCCCn1c(N)c(N(CC(C)C)C(=O)CN2C(=O)NC3(CC(C)CC(C)(C)C3)C2=O)c(=O)[nH]c1=O (stereo not drawn),11,HuH7 TTR inh=.;TTR up confirm=.
COC(=O)COc1cccc(-n2cnnn2)c1,11,HuH7 TTR inh=.;TTR up confirm=.
COc1ccc(Oc2nc(-c3ccccc3)ncc2S(=O)(=O)c2ccccc2)cc1,.,
COc1ccc(C2CC(=O)Nc3cc(OC)c(OC)cc32)cc1 (stereo not drawn),.,
COc1ccc(-c2cc(C(F)(F)F)n3nc(C(=O)O)nc3n2)cc1,.,
Cc1ccc(-c2noc(-c3ccno3)n2)cc1,.,
CC(C)CNC(=O)COCc1cc(-c2ccc3c(c2)OCO3)on1,11.7,HuH7 TTR inh=.;TTR up confirm=.
O=C(CCCSc1nc2ccccc2s1)NCc1ccc2c(c1)OCO2,.,
C[C@H]1CN=C(N(C)C)N1CCC1CCCC1,.,
CCc1ccc(/C=C2\SC(=S)N(CCCC(=O)N3CCCC3)C2=O)cc1,.,
CSc1ncccc1C(=O)NNC(=O)c1csc(N2CCOCC2)n1,.,
Cc1cccc(C(=O)Nc2nc3ncccn3c2-c2ccc(F)cc2)c1,.,
COc1ccc(NC(=O)C2c3ccccc3OCC(=O)N2Cc2ccc3c(c2)OCO3)cc1 (stereo not drawn),.,
CC(=O)Nc1nc(COc2ccccc2)cs1,.,
COc1ccc(Nc2nc(C)cc(C)c2C(N)=O)cc1,.,
COc1ccc(CC(NC(C)=O)C(=O)NC2CCN(C(=O)c3ccc([N+](=O)[O-])cc3)CC2)cc1OC (stereo not drawn),.,
